Screening results from PubChem.
SRC3 inh: inhibits human SRC3 coactivator; Q9Y6Q9; HEK293 GAL4-SRC3 luciferase reporter, luminescence; inhibition, % at 3.6 µM; 360,000 compounds, 0.17% hits;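 active means inhibition above a per-campaign cutoff, the mean of all compounds plus 3 SD, cut at about 60% in these data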;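 further: higher means less SRC3-driven luciferase light from the GAL4 reporter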
NCOA1 inh: human NCOA1 inhibition. Q15788. HEK293 GAL4-SRC1 luciferase reporter, luminescence. inhibition, % at 3.6 µM. 360,000 compounds, 0.12% hits. AID 588354;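 active means inhibition above the campaign mean plus 3 SD, with each screening campaign given its own cutoff, cut at about 60% in these data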
LMP1 NFkB inh: reduces LMP1-driven NF-kappaB luciferase signal; LMP1-induced NF-kappaB luciferase reporter cells, luminescence; inhibition, % at 12.5 µM; 350,000 compounds, 0.69% hits; AID 504558; in the data active means inhibition above about 41%
Shn3 3UTR inh: Schnurri-3 reporter inhibition in Clone20 osteoblasts. 360,000 compounds, 0.52% hits. inhibition, % at 12.5 µM. Clone20 osteoblast Shn3 3'UTR firefly luciferase, 24 h. AID 588674;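 active means mean inhibition of at least 75% with every replicate also reaching 75%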
LRH-1 inv ag: inverse agonists of human LRH-1 (NR5A2); inhibition, % at 3.6 µM; AID 602396; 360,000 compounds, 0.13% hits; HEK293T StAR-luciferase reporter, LRH-1 transfected, 24 h;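 active means inhibition above the mean inhibition of all tested compounds plus 3 SD, cut at about 73% in these data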
Target sequence (O00482 whole entry, looked up): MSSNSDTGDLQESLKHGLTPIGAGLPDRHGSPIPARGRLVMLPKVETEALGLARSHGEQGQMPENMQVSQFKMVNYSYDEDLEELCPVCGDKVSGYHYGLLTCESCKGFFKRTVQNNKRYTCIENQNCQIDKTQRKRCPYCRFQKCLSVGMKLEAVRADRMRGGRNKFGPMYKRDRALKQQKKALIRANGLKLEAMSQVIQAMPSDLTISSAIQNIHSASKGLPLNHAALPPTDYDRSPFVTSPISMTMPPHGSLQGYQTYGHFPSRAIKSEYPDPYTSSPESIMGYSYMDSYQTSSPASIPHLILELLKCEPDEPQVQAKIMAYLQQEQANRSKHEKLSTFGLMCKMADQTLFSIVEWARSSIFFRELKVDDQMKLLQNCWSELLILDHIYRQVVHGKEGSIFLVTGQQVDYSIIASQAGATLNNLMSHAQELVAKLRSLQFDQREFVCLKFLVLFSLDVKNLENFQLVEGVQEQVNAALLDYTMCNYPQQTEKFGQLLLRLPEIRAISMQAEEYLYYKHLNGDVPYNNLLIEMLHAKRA
NCOA2 inhibitor: human SRC2 (NCOA2) inhibition | HEK293 GAL4-SRC2 luciferase reporter, luminescence | inhibition, % at 9 µM | 370,000 compounds, 0.17% hits | AID 651957;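 active means inhibition above the mean inhibition of all tested compounds plus 3 SD, set per campaign, cut at about 52% in these data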
Hits are given with their value; 0 = inactive; - = no result shown. Hits are enriched below; roughly 1.2% of the tested compounds scored in any of these assays.

SMILES	SRC3 inh	NCOA1 inh	LMP1 NFkB inh	Shn3 3UTR inh	LRH-1 inv ag	NCOA2 inhibitor
COc1ccccc1OS(=O)(=O)c1ccc(NC(C)=O)cc1	0	0	0	0	0	0
CCOC(=O)[C@]12CCCCC/C=C\1N(Cc1ccc(OC)cc1)C(=O)[C@H]2CC(=O)NCCCCc1ccccc1	-	-	-	-	-	0
O=C(Nc1ncccc1O)c1ccc(S(=O)(=O)NCc2ccco2)cc1	0	0	43	0	0	0
CC(C)C(=O)NC(c1cccc([N+](=O)[O-])c1)c1ccc2cccnc2c1O (stereo unspecified)	0	0	52.5	89.2	0	0
COc1ccc(/C=C2\CC3(OC(=O)c4cccc(F)c4)CCCN2C3)cc1 (stereo unspecified)	-	-	-	-	-	0
COC(=O)C1=C(C)N(Cc2ccc(C(F)(F)F)cc2)C(=NCc2ccccc2C(F)(F)F)NC1c1ccccc1C(F)(F)F (stereo unspecified)	-	-	-	-	-	0
Cc1ccc(S(=O)(=O)C=CS(=O)(=O)c2ccc(C)cc2)cc1	0	0	0	0	0	0
COc1ccc(C(=O)CN2C(=O)c3ccccc3S2(=O)=O)cc1Br	0	0	0	0	0	0
CN1\C(=C/C=C/C=C/C=[N+](C)C)C(C)(C)c2ccccc21	0	0	0	89.4	0	0
O=C(c1ccc(Cl)cc1)c1ccc(CN2C(=O)c3ccccc3C2=O)o1	0	0	0	0	0	0
Cc1cccc(OCc2n(CC(=O)OC3CC(C)CCC3C(C)C)c3ccccc3[n+]2C)c1 (stereo unspecified)	0	0	0	0	0	-
COc1ccc(Br)cc1CSC(=N)N	0	0	0	0	0	0
Cc1cc2nc(C)n(CCCNC(=O)Nc3cccc4ccccc34)c2cc1C	0	0	0	87	0	0
O=C(Nc1ccc([N+](=O)[O-])cc1Cl)c1cc(Cl)ccc1O	0	0	80	95	0	0
COCCN1Cc2cc(C(=O)OC)c3c(c2C1=O)c1cc(OC)ccc1n3C(=O)c1ccccc1	-	-	-	-	-	0
O=C(OCc1cn(Cc2ccc(C(F)(F)F)cc2)nn1)N1CCCC1	-	-	-	-	-	0
CCN(c1ccccc1)S(=O)(=O)c1ccc(NC(=O)c2nc(S(C)(=O)=O)ncc2Cl)cc1	0	0	0	98.3	0	-
CCC(C)N(C(=O)Cn1nc(Cc2ccncc2)c2ccccc2c1=O)C(C)CC (stereo unspecified)	-	-	-	-	-	0
CCn1c(CCNC(=O)c2ccc(OC)cc2)nnc1SCc1ccc(Cl)cc1Cl	0	0	66.1	0	0	0
COc1ccccc1-c1nc(-c2ccccn2)no1	0	0	62	0	0	0
O=C(Nc1ccc(N2CCOCC2)cc1)c1cnccn1	0	0	63	0	0	0
Cc1ccccc1N1C(=O)C(Oc2ccc(Cl)cc2)C1CNCCCOC(C)C (stereo unspecified)	0	0	0	0	0	0
CCOC(=O)/C=C(\C)Sc1cc(=O)oc2ccccc12	0	0	50	0	0	0
C[C@H]1O[C@@H](O[C@H]2[C@@H](O)C[C@H](O[C@H]3[C@@H](O)C[C@H](O[C@H]4CC[C@@]5(C)[C@H](CC[C@@H]6[C@@H]5C[C@@H](O)[C@]5(C)[C@@H](C7=CC(=O)OC7)CC[C@]65O)C4)O[C@@H]3C)O[C@@H]2C)C[C@H](O)[C@@H]1O	91.2	87.3	81.5	0	102.1	61.0
c1csc(CNc2ncnc3sccc23)c1	0	0	0	89	0	0
SMILES	SRC3 inh	NCOA1 inh	LMP1 NFkB inh	Shn3 3UTR inh	LRH-1 inv ag	NCOA2 inhibitor
Cc1cc(/C=c2/sc3nc4ccccc4n3c2=O)c(C)n1-c1ccccn1	90	88	56	91	79	79
COc1cc(OC)cc(-c2cc3nc(C)c(CCC(=O)NCc4ccccc4)c(C)n3n2)c1	0	0	0	0	0	77.3
CC12C(=O)N(c3nccs3)C(=O)C1(C)C1CCC2O1 (stereo unspecified)	0	0	-	0	0	0
COc1ccc(-c2nc(-c3cccs3)no2)cc1	0	0	48	0	0	0
CCOC(=O)C1CCN(C(=O)c2sc3ncnc(N4CCC(C)CC4)c3c2C)CC1	0	0	0	0	0	0
O=C(NCc1cccnc1)/C(=C/c1ccc(-c2ccc(Cl)cc2)o1)S(=O)(=O)c1ccccc1	68	0	0	92	0	66
COC(=O)C1CN(Cc2cn(CCC3OCCO3)nn2)CCS(=O)(=O)N1Cc1ccc(Cl)cc1 (stereo unspecified)	-	-	-	-	-	0
Cc1ccc(/C=C2/SC(=S)N(CCCC(=O)Nc3ccc(O)cc3)C2=O)cc1	0	0	0	0	0	85
COc1cc(C(c2sc3nc(C)nn3c2O)N2CCc3ccccc3C2)cc(OC)c1OC (stereo unspecified)	0	0	86	0	0	0
O=C(COC(=O)c1ccccc1C(=O)c1ccc(Cl)c([N+](=O)[O-])c1)NC1CCCCCC1	0	0	86.6	0	0	0
CCC(C)Nc1nc(C)nc2c1nnn2Cc1ccccc1 (stereo unspecified)	-	-	-	-	-	0
Cc1cc(N/N=C/c2cccc(Cl)c2)nc(NCc2ccccc2)n1	0	0	0	0	0	0
C=CCCC(=O)N1C[C@H]2CCN(C)[C@H]2C[C@H]1c1ccccc1Br	-	-	-	-	-	0
C(=N\Nc1nc2ccccc2s1)/c1ccccn1	-	-	-	-	-	69
CC(=NNC(=S)N1CCN(c2ccccn2)CC1)c1ccccn1	0	0	0	0	0	0
COc1cccc(C2Nc3ccc4ccccc4c3C3=C2C(=O)CC(C)(C)C3)c1OCC(=O)O (stereo unspecified)	0	0	55.0	0	0	0
CCC(C(=O)Nc1ccccc1N1CCCC1)c1ccccc1F (stereo unspecified)	-	-	-	-	-	0
COC(=O)c1ccc(NC(=O)c2ccc(NS(=O)(=O)c3cccc4cccnc34)cc2)cc1	0	0	0	0	0	-
CCC(O)C1CCN(C(=O)c2cc(COc3ccc4ncccc4c3)on2)CC1 (stereo unspecified)	0	0	0	88	0	0
C=C1C(=O)[C@]23C[C@H]1CC[C@H]2[C@]1(C)[C@@H](O)CC[C@@](C)(C(=O)O)[C@H]1C[C@@H]3O	0	0	-	0	0	0
Cc1ccc(C(=O)NNC(=O)CCCN2C(=O)/C(=C/c3ccccc3Cl)SC2=S)cc1	0	0	0	0	0	63
CCN1C(=O)[C@@H]2[C@@H](c3ccc(-c4ccc(Cl)c(Cl)c4)cc3)N3CCC[C@@]3(C(=O)OC)[C@@H]2C1=O	0	0	74.7	0	0	0
COC(=O)c1cccc(Cn2ccc3ccc(-c4ccc5ccn(C(=O)c6ccc(C)cc6)c5c4)cc32)c1	-	-	-	-	-	0
CCC(NC(=O)C1CCCN(c2ncccn2)C1)c1ccccc1 (stereo unspecified)	-	-	-	-	-	0
O=C(Nc1cc2ccccc2oc1=O)c1ccccc1	0	0	55	0	0	0
SMILES	SRC3 inh	NCOA1 inh	LMP1 NFkB inh	Shn3 3UTR inh	LRH-1 inv ag	NCOA2 inhibitor
O=C(NC(Nc1nc2ccc([N+](=O)[O-])cc2s1)(C(F)(F)F)C(F)(F)F)c1cccnc1	78	69	0	0	91	0
O=C(N[C@H](Cc1ccccc1)C(=O)N1CCN(c2ncccn2)CC1)[C@H]1O[C@@H](n2ccc(=O)[nH]c2=O)[C@H](O)[C@@H]1O	-	-	-	-	-	0
COC(=O)[C@]12C[C@H](CC(=O)N3CCN(C(=O)C4CC4)CC3)C(=O)N(Cc3ccc(Cl)cc3Cl)C1=C[C@H](C(C)C)O[C@@H]2C1CC1	-	-	-	-	-	0
N#CC1=C(N)C(C#N)(C#N)C(c2cccnc2)C2CC(c3ccccc3)CC=C12 (stereo unspecified)	62.5	65.2	54.7	0	0	-
COc1ccc2c(c1)CNC2CS(=O)(=O)NCCc1ccccc1 (stereo unspecified)	-	-	-	-	-	0
CCO[C@@H]1OC(C(=O)NC2CC2)=C[C@H](c2coc3ccccc3c2=O)[C@H]1CCCO	0	0	0	92	0	0
